{
  "source": "PubChem BioAssay AID504832",
  "about": "(National Center for Advancing Translational Sciences (NCATS), 2011)",
  "note": "Among all 310,000 compounds or so, about 18,000 (5.8%) were called active. A call without a number means that no potency is given here. Another 22% or so got no clear call; they are omitted. The sample holds actives, similar compounds and a random draw of the others, so the mix is not that of the screen. Calls follow the shape of the dose curve; as a rule, active = well fitted inhibition curve with a large enough effect; inconclusive = small, poorly fitted or top-dose-only effect, or another doubt; inactive = no such curve, though single readings can be large or run the other way. Potency is read from the fitted curve at half-maximal effect.",
  "data": [
    {"assay": "Primary qHTS for delayed death inhibitors of the malarial parasite plastid, 48 hour incubation", "details": "P. falciparum luciferase growth in erythrocytes; series mostly up to 28.7 µM", "procedure,_shortened": "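A one-generation exposure of luciferase-tagged malaria parasites in RPMI 1640/Albumax erythrocyte culture, 37 C and 5% CO2. Inhibition is inferred from decreased luminescence after adding detection reagent.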", "values": [
      {"smiles": "CCOc1ccc(NC(=O)NNC(=O)c2ccc(Cl)cc2Cl)cc1", "Potency": "inactive"},
      {"smiles": "COc1ccc(S(=O)(=O)N2CCOCC2)cc1NC(=O)c1ccc(OCC(C)C)c(OC)c1", "Potency": "9.28 µM (active)"},
      {"smiles": "COc1ccc(NS(=O)(=O)c2cc(NC(=O)/C=C/c3cc(OC)c(OC)c(OC)c3)ccc2N2CCCCC2)cc1", "Potency": "1.17 µM (active)"},
      {"smiles": "Cn1c(-c2ccccc2)c[n+]2c1CCCCC2", "Potency": "inactive"},
      {"smiles": "CN(CCc1ccccn1)C(=O)c1ccc(OC2CCN(Cc3ccccn3)CC2)cc1", "Potency": "inactive"},
      {"smiles": "O=C(NCc1ccccc1)C(c1ccccc1)N(C(=O)c1csnn1)c1ccc(F)cc1", "note": "(stereo not drawn)", "Potency": "inactive"},
      {"smiles": "CC(=O)c1c(C)[nH]c(C(=O)COc2ccc3c(C)cc(=O)oc3c2)c1C", "Potency": "inactive"},
      {"smiles": "CN(CC(=O)Nc1ccc(F)c(F)c1F)C(=O)C1CC(=O)N(C2CCCC2)C1", "note": "(stereo not drawn)", "Potency": "inactive"},
      {"smiles": "COc1ccc(S(=O)(=O)Nc2cc(C)on2)cc1NC(C)=O", "Potency": "inactive"},
      {"smiles": "CN(C)CCN(Cc1ccccc1)S(=O)(=O)c1csc(C(N)=O)c1", "Potency": "inactive"},
      {"smiles": "Cn1nccc1/C=N\\NC(=O)c1ccc(Cl)cc1", "Potency": "inactive"},
      {"smiles": "Cc1nnc2n1N=C(c1ccccc1)CS2", "activity change, negative = inhibition": "1.87% [at 0.00184 µM] (inactive)"},
      {"smiles": "COCCC(=O)N1CCC(Oc2ccc(C(=O)NCc3ccon3)cc2)CC1", "Potency": "inactive"},
      {"smiles": "CCOC(=O)C1=C(O)/C(=C/c2cc(C)n(-c3ccccc3)c2C)N=C1C", "Potency": "0.0657 µM (active)"},
      {"smiles": "CC(C)Oc1ccc(CCC(=O)NNC(=S)NCc2ccccc2)cc1", "Potency": "1.65 µM (active)"},
      {"smiles": "O=C(/C=C/c1ccccc1[N+](=O)[O-])OCC(=O)N1CCCC1", "Potency": "inactive"},
      {"smiles": "O=C(c1cc2cc(F)ccc2[nH]1)N1CCN(c2ccc(F)cc2)CC1", "Potency": "inactive"},
      {"smiles": "COc1ccc(C(=O)NC2CC(C)(C)NC(C)(C)C2)cc1OC", "Potency": "inactive"},
      {"smiles": "Cc1cccc(-[n+]2c(-c3cccc(Br)c3)[nH]c3nc4ccccc4nc32)c1", "Potency": "13.1 µM (active)"},
      {"smiles": "Nc1nc(NCC(=O)O)nc(N2CCCCCC2)c1[N+](=O)[O-]", "Potency": "inactive"},
      {"smiles": "CCCCCNC(=O)C1c2ccccc2Oc2ccccc21", "Potency": "inactive"},
      {"smiles": "c1cnc(N2CCN(c3ccc4ccccc4n3)CC2)nc1", "Potency": "inactive"},
      {"smiles": "CC1(C)O[C@@H]2[C@H](O1)[C@@H](COS(=O)(=O)O)O[C@H]2n1cnc2c(=O)[nH]cnc21", "Potency": "inactive"},
      {"smiles": "COc1ccccc1CN1CC(C(=O)NCCc2cn[nH]c2)CCC1=O", "note": "(stereo not drawn)", "Potency": "inactive"},
      {"smiles": "CC(C)c1ccc(-c2noc(C3CCCN(S(C)(=O)=O)C3)n2)cc1", "note": "(stereo not drawn)", "Potency": "inactive"},
      {"smiles": "CCOc1ccc(C(=O)NC(=S)Nc2ccc(N3CCOCC3)c(Cl)c2)cc1[N+](=O)[O-]", "Potency": "inactive"},
      {"smiles": "COC(=O)c1[nH]c2ccc(Br)cc2c1NC(=O)Oc1ccccc1", "Potency": "inactive"},
      {"smiles": "COc1ccc(CNC(=O)COc2ccccc2C(=O)c2cnn(-c3ccccc3)c2)cc1OC", "Potency": "inactive"},
      {"smiles": "O=C(Nc1ccc(Br)cn1)c1ccc([N+](=O)[O-])o1", "Potency": "inactive"},
      {"smiles": "COc1cccc(C(=O)Nc2cccnc2)c1OC", "Potency": "inactive"},
      {"smiles": "COc1cc(/C=N\\NC(=O)CNC(=O)c2cccc([N+](=O)[O-])c2)ccc1O", "Potency": "inactive"},
      {"smiles": "O=C(NCCOc1cccnc1)c1ccc(OC2CCN(Cc3ccccn3)CC2)cc1", "Potency": "inactive"},
      {"smiles": "COc1ccc(OC)c(-c2csc(-c3cccs3)n2)c1", "Potency": "inactive"},
      {"smiles": "CCCN(CC(=O)Nc1ccccc1C)C(=O)c1ccc2[nH]c3c(c2c1)CC(C)CC3", "note": "(stereo not drawn)", "Potency": "10.4 µM (active)"},
      {"smiles": "CN(C)c1cccc(C(=O)N2CCC(n3nccc3NC(=O)C3CCOC3)CC2)c1", "note": "(stereo not drawn)", "Potency": "inactive"},
      {"smiles": "CCOc1ccc(NC(=O)CSc2nc3ccccc3c(=O)n2Cc2cccs2)cc1", "Potency": "inactive"},
      {"smiles": "COCCNC(=O)c1ccc(S(=O)(=O)c2ccc(Cl)cc2)c(NC(C)=O)c1", "activity change, negative = inhibition": "0.449% [at 0.00184 µM] (inactive)"},
      {"smiles": "COc1cc(CN2CCCN(C)CC2)c([N+](=O)[O-])cc1OC", "Potency": "inactive"}
    ]}
  ]
}
